Assay results published in the supplement of paper PMC6897291.

Columns and labels:
U-2932 [1] = assay: growth inhibition by drug alone (1 - RLU/untreated control) (fraction); higher = stronger inhibition; conditions: 177Lu-lilotomab satetraxetan 0 ug/ml
Method in brief: (§1)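 Plates pre-printed with the Selleck Cambridge Cancer Compound library at 10/100 nM (RIVA) or 10/1,000 nM (U-2932) received 3,000 cells/well. These cells had been washed after 18 h untreated or with a radiolabelled anti-CD37 antibody conjugate (~600 MBq/mg; 0.5 µg/ml RIVA, 1 µg/ml U-2932). Growth inhibition was obtained from RealTime-Glo luminescence in relation to untreated no-drug wells. Each daily read from day 3, taken after 1 h at 37°C, was converted as 1 − RLU/mean of 48 such wells per plate.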

RIVA [2] = assay: as above; conditions: 177Lu-lilotomab satetraxetan 0 ug/ml
Method in brief: as §1

U-2932 [3] = assay: growth inhibition by drug plus 177Lu-lilotomab satetraxetan (1 - RLU/untreated control) (fraction); higher = stronger inhibition; conditions: 177Lu-lilotomab satetraxetan 1 ug/ml
Method in brief: as §1

RIVA [4] = assay: as above; conditions: 177Lu-lilotomab satetraxetan 0.5 ug/ml
Method in brief: as §1

SMILES	growth inhibition by drug alone (U-2932 [1]; 10 nM, time (day): 3)	growth inhibition by drug alone (U-2932 [1]; 10 nM, time (day): 4)	growth inhibition by drug alone (U-2932 [1]; 10 nM, time (day): 5)	growth inhibition by drug alone (U-2932 [1]; 10 nM, time (day): 6)	growth inhibition by drug alone (U-2932 [1]; 1000 nM, time (day): 3)	growth inhibition by drug alone (U-2932 [1]; 1000 nM, time (day): 4)	growth inhibition by drug alone (U-2932 [1]; 1000 nM, time (day): 5)	growth inhibition by drug alone (U-2932 [1]; 1000 nM, time (day): 6)	growth inhibition by drug alone (RIVA [2]; 10 nM, time (day): 3)	growth inhibition by drug alone (RIVA [2]; 10 nM, time (day): 4)	growth inhibition by drug alone (RIVA [2]; 10 nM, time (day): 5)	growth inhibition by drug alone (RIVA [2]; 10 nM, time (day): 6)	growth inhibition by drug alone (RIVA [2]; 100 nM, time (day): 3)	growth inhibition by drug alone (RIVA [2]; 100 nM, time (day): 4)	growth inhibition by drug alone (RIVA [2]; 100 nM, time (day): 5)	growth inhibition by drug alone (RIVA [2]; 100 nM, time (day): 6)	growth inhibition by drug plus 177Lu-lilotomab satetraxetan (U-2932 [3]; 10 nM, time (day): 3)	growth inhibition by drug plus 177Lu-lilotomab satetraxetan (U-2932 [3]; 10 nM, time (day): 4)	growth inhibition by drug plus 177Lu-lilotomab satetraxetan (U-2932 [3]; 10 nM, time (day): 5)	growth inhibition by drug plus 177Lu-lilotomab satetraxetan (U-2932 [3]; 10 nM, time (day): 6)	growth inhibition by drug plus 177Lu-lilotomab satetraxetan (U-2932 [3]; 1000 nM, time (day): 3)	growth inhibition by drug plus 177Lu-lilotomab satetraxetan (U-2932 [3]; 1000 nM, time (day): 4)	growth inhibition by drug plus 177Lu-lilotomab satetraxetan (U-2932 [3]; 1000 nM, time (day): 5)	growth inhibition by drug plus 177Lu-lilotomab satetraxetan (U-2932 [3]; 1000 nM, time (day): 6)	growth inhibition by drug plus 177Lu-lilotomab satetraxetan (RIVA [4]; 10 nM, time (day): 3)	growth inhibition by drug plus 177Lu-lilotomab satetraxetan (RIVA [4]; 10 nM, time (day): 4)	growth inhibition by drug plus 177Lu-lilotomab satetraxetan (RIVA [4]; 10 nM, time (day): 5)	growth inhibition by drug plus 177Lu-lilotomab satetraxetan (RIVA [4]; 10 nM, time (day): 6)	growth inhibition by drug plus 177Lu-lilotomab satetraxetan (RIVA [4]; 100 nM, time (day): 3)	growth inhibition by drug plus 177Lu-lilotomab satetraxetan (RIVA [4]; 100 nM, time (day): 4)	growth inhibition by drug plus 177Lu-lilotomab satetraxetan (RIVA [4]; 100 nM, time (day): 5)	growth inhibition by drug plus 177Lu-lilotomab satetraxetan (RIVA [4]; 100 nM, time (day): 6)
O=C(O)Cc1cccc(OCCCN(Cc2cccc(C(F)(F)F)c2Cl)CC(c2ccccc2)c2ccccc2)c1	0.116	0.0747	-0.121	-0.11	0.111	0.127	-0.0348	-0.224	0.0962	0.115	0.0874	-0.0108	0.667	0.512	0.515	0.524	0.0517	0.0894	0.143	0.142	0.162	0.224	0.223	0.228	0.667	0.666	0.678	0.677	0.86	0.858	0.874	0.893
CNC(=O)c1ccc(C)c(-n2c(C)cc(OCc3ccc(F)cc3F)c(Br)c2=O)c1	-0.0234	-0.0123	-0.0323	0.108	0.24	0.241	0.147	0.195	-0.177	-0.212	-0.219	-0.282	-0.0302	-0.0737	-0.127	-0.224	-0.0515	-0.0206	-0.0169	0.111	0.253	0.259	0.213	0.294	0.41	0.508	0.521	0.522	0.384	0.458	0.462	0.428
C=C1/C(=C\C=C2/CCC[C@]3(C)[C@@H]([C@H](C)/C=C/[C@H](C)C(C)C)CC[C@@H]23)C[C@@H](O)C[C@@H]1O [Doxercalciferol (Hectorol)]	0.174	0.125	0.0899	0.0598	0.106	0.132	0.147	0.128	0.187	0.183	0.177	0.0541	0.0648	0.127	0.103	0.0636	0.15	0.183	0.229	0.36	0.0716	0.176	0.182	0.287	0.484	0.601	0.615	0.639	0.47	0.55	0.563	0.571
Nc1cc(C(F)(F)F)c(-c2cc(N3CCOCC3)nc(N3CCOCC3)n2)cn1	-0.0505	-0.0268	-0.042	0.0241	0.632	0.62	0.563	0.519	-0.24	-0.261	-0.283	-0.377	-0.244	-0.324	-0.245	-0.359	-0.138	-0.0899	-0.0958	-0.0143	0.508	0.421	0.403	0.455	0.268	0.424	0.461	0.48	0.33	0.394	0.402	0.384
C[C@]12CC[C@@H]3c4ccc(O)cc4CC[C@H]3[C@@H]1CC[C@@H]2O [Estradiol]	0.0973	0.0727	-0.00691	-0.0255	0.0487	0.0434	-0.00409	-0.0239	0.262	0.163	0.098	-0.022	0.0522	0.0345	-0.0106	-0.0996	0.0604	0.113	0.146	0.26	0.0789	0.106	0.106	0.215	0.509	0.574	0.594	0.601	0.584	0.611	0.607	0.585
OCCn1cc(-c2cnc3nnn(Cc4ccc5ncccc5c4)c3n2)cn1	0.0403	0.00489	-0.0584	-0.156	-0.178	-0.0659	-0.175	-0.214	0.0383	0.00592	-0.0414	-0.165	-0.319	-0.278	-0.299	-0.402	-0.0346	0.043	0.0857	0.105	0.0296	0.08	0.0788	0.176	0.521	0.575	0.599	0.603	0.384	0.474	0.467	0.46
CO[C@H]1C[C@@H]2CC[C@@H](C)[C@@](O)(O2)C(=O)C(=O)N2CCCC[C@H]2C(=O)O[C@H]([C@H](C)C[C@@H]2CC[C@@H](OC(=O)C(C)(CO)CO)[C@H](OC)C2)CC(=O)[C@H](C)/C=C(\C)[C@@H](O)[C@@H](OC)C(=O)[C@H](C)C[C@H](C)/C=C/C=C/C=C/1C [Temsirolimus (Torisel)]	0.777	0.721	0.634	0.594	0.733	0.73	0.677	0.63	0.78	0.785	0.769	0.7	0.803	0.83	0.833	0.812	0.68	0.614	0.579	0.568	0.648	0.681	0.651	0.651	0.842	0.865	0.86	0.839	0.846	0.883	0.885	0.887
Cn1cnc2c(F)c(Nc3ccc(Br)cc3Cl)c(C(=O)NOCCO)cc21 [AZD6244 (Selumetinib)]	0.124	0.0689	-0.0711	0.0468	0.116	0.112	-0.011	0.127	0.0177	-0.0269	-0.137	-0.558	-0.313	-0.239	-0.319	-0.531	-0.00544	0.0596	0.0509	0.056	0.15	0.192	0.203	0.285	0.452	0.491	0.497	0.504	0.277	0.359	0.316	0.307
COc1cc2ncnc(Nc3ccc(Oc4ccccc4)cc3)c2cc1OC	0.0897	0.0909	0.0445	-0.0326	0.038	0.0615	0.0344	0.0553	0.00348	0.0579	-0.00953	-0.188	-0.0251	0.00379	-0.0229	-0.143	0.0456	0.0896	0.111	0.169	-0.11	0.0137	0.0447	0.175	0.521	0.598	0.605	0.616	0.526	0.567	0.556	0.521
CC(C)OC(=O)C1=CN(C(=O)c2ccc(F)c(F)c2)CC(C)(C)c2c1[nH]c1ccccc21	0.0404	-0.0052	-0.0866	-0.191	-0.0177	-0.00403	-0.0481	-0.039	0.0268	0.00242	0.00693	-0.0298	-0.161	-0.106	-0.145	-0.234	0.0558	0.102	0.14	0.204	0.038	0.085	0.0862	0.162	0.587	0.594	0.614	0.598	0.546	0.595	0.608	0.597
O=C(O)c1ccc2c(c1)nc(Nc1cccc(Cl)c1)c1ccncc12 [cx-4945 (Silmitasertib)]	0.0111	-0.0226	-0.00497	0.0386	0.0436	0.0306	-0.0126	-0.0489	-0.142	-0.128	-0.161	-0.291	0.0492	-0.00845	-0.0374	-0.111	0.0376	0.0473	0.0445	0.189	0.0211	0.0508	0.0545	0.159	0.409	0.518	0.528	0.542	0.413	0.47	0.487	0.468
CCCCc1nc2cc(/C=C/C(=O)NO)ccc2n1CCN(CC)CC [SB939 (Pracinostat)]	0.0917	0.0424	-0.0359	-0.128	0.935	0.941	0.959	0.973	0.107	0.0736	0.0778	0.0437	0.513	0.435	0.418	0.353	0.0531	0.113	0.137	0.186	0.95	0.96	0.973	0.982	0.656	0.663	0.693	0.699	0.817	0.85	0.868	0.876
CC1(C)CCC(c2ccc(Cl)cc2)=C(CN2CCN(c3ccc(C(=O)NS(=O)(=O)c4ccc(N[C@H](CCN5CCOCC5)CSc5ccccc5)c(S(=O)(=O)C(F)(F)F)c4)cc3)CC2)C1 [ABT-263 (Navitoclax)]	-0.00418	-0.0018	-0.0135	0.024	0.0839	0.635	0.85	0.894	0.116	0.0668	0.0479	-0.0157	0.977	0.976	0.975	0.974	-0.0296	-0.00166	0.0241	0.15	0.115	0.591	0.816	0.904	0.568	0.593	0.605	0.604	0.984	0.983	0.983	0.983
Cc1nc(-c2ccc(OCC(C)C)c(C#N)c2)sc1C(=O)O [Febuxostat (Uloric)]	0.06	0.0554	0.0252	-0.0354	0.00138	0.0444	-0.00425	-0.214	0.0707	0.00437	-0.101	-0.473	0.158	0.082	0.0362	-0.046	0.0457	0.0731	0.0564	0.0873	-0.0156	0.0704	0.0056	-0.0613	0.368	0.506	0.513	0.525	0.42	0.463	–	–
